This note sets out measurements from PubChem BioAssay AID720641 (ICCB-Longwood Screening Facility, Harvard Medical School, 2013).

This test is described as follows: S. aureus growth inhibition at 42 and 30 °C, primary screen, LtaS inhibitor project, RN4220, two temperatures (AID 720641). The following applies: OD600, 20 h, 42 °C, stronger effect = lower value.

Out of some 170,000 compounds screened, about 900 (0.53%) were called active.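 How the source made its calls: active means relative growth at most 50% at the other temperature and 20+ points below 30 °C, or under 10% at both; inactive means the rest, inconclusive results apart.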 The sample as a whole holds a higher share of actives than the screen did.

On to `Cc1oc2c(c1C(=O)NC(C)c1ccccc1)C(=O)c1ccccc1C2=O` (centres undefined), for which the relative growth is 9.3% (active). Further, for the setting “measured here: growth at 30 °C”, the relative growth turned out to be 14%.

`N#Cc1ccc(OCC(=O)N=Nc2[nH]c(N)c3ccccc23)cc1`: the relative growth is 104% (inactive). In addition, where the note is “measured here: growth at 30 °C”, the relative growth came to 101%.

On to `COc1ccc(-c2nn(C)c3sc(C(=O)NCCN4CCN(c5ccccc5F)CC4)cc23)cc1OC`, for which the relative growth is 82.7% (inactive). In addition, the relative growth (measured here: growth at 30 °C) worked out at 76.9%.

As to `Cc1ccccc1OCC(=O)Nc1cc(Sc2ccccn2)cc(S(=O)(=O)c2ccccc2)c1`, the relative growth was 103% (inactive). Also, the relative growth (measured here: growth at 30 °C) was 88.5%.

Take `NC(=O)C1CCN(C(=O)CSc2ccc3ccccc3c2)CC1`: the relative growth is 84.3% (inactive). Moreover, the relative growth (measured here: growth at 30 °C) is 94.8%.

In the case of `Cc1ccc(-c2nc3ccccn3c2Nc2c(C)cccc2C)o1`, the relative growth was 1.59% (active). The relative growth (measured here: growth at 30 °C) turned out to be 1.66%.

For the compound `CNC(=O)C1CCN(S(=O)(=O)c2c(C)noc2/C=C/c2cccc(C)c2)CC1`, the relative growth was 107% (inactive). For the same compound, the relative growth (measured here: growth at 30 °C) stood at 81.4%.

Regarding `CCC(CC)C(=O)N(c1ccc(OC)cc1OC)C1C=CS(=O)(=O)C1` (centres undefined), the relative growth was 99.8% (inactive). Moreover, under “measured here: growth at 30 °C”, the relative growth amounted to 90.8%.

With `CC(C)NC(=O)CSc1ccccc1C(=O)Nc1ccc(-n2cnnn2)cc1`, the relative growth is 102% (inactive). For the same compound, for the setting “measured here: growth at 30 °C”, the relative growth stood at 89.2%.

Consider `COc1cccc(OCCCN2CCNCC2)c1`, for which the relative growth was 107% (inactive). For the setting “measured here: growth at 30 °C”, the relative growth was determined as 91%.

Turning to `Cc1cccn2c(=O)cc(CN3CCC(C(=O)N4CCOCC4)CC3)nc12`, the relative growth is 98.4% (inactive). The relative growth (measured here: growth at 30 °C) came out at 88.3%.

With `CSc1n[nH]c(-c2ccco2)n1`, the relative growth was 101% (inactive). Further, the relative growth (measured here: growth at 30 °C) is 107%.

`Cc1cc(C)cc(NS(=O)(=O)c2ccc3c(c2)CC(=O)N3)c1`: the relative growth was 96.8% (inactive). Besides, under “measured here: growth at 30 °C”, the relative growth is 77%.

As to `CCOC(=O)Nc1sccc1C(N)=O`, the relative growth is 106% (inactive). Also, where the note is “measured here: growth at 30 °C”, the relative growth is 101%.

On to `CC(NC(=O)CN1CCc2sccc2C1c1cccs1)c1ccc2c(c1)OCCO2` (centres undefined), for which the relative growth was 116% (inactive). The relative growth (measured here: growth at 30 °C) turned out to be 98.8%.

Regarding `CSCCC(=O)Nc1nc2ccccc2[nH]1`, the relative growth is 113% (inactive). Besides, where the note is “measured here: growth at 30 °C”, the relative growth was found to be 87.5%.

For the compound `CCOC(=O)c1cc2n(c1N)-c1ccccc1C2=O`, the relative growth was 85.9% (inactive). Further, the relative growth (measured here: growth at 30 °C) was found to be 71.7%.

Consider `N#Cc1c(-c2ccco2)cc(C2CC2)nc1SCC(=O)c1ccc(Br)cc1`, for which the relative growth is 82.6% (inactive). The relative growth (measured here: growth at 30 °C) was 76.7%.

Turning to `O=C(CSc1nc2ccsc2c(=O)n1Cc1ccccn1)Nc1nccs1`, the relative growth is 94% (inactive). Also, for the setting “measured here: growth at 30 °C”, the relative growth was determined as 87.2%.

As to `C=CCn1c(C)nnc1SCCN1C(=O)c2ccccc2S1(=O)=O`, the relative growth was 91.3% (inactive). For the same compound, under “measured here: growth at 30 °C”, the relative growth was found to be 93.1%.

Turning to `CCN1CCCC1CNC(=O)c1nnc(Cc2ccccc2OC)o1` (centres undefined), the relative growth was 79.5% (inactive). Besides, for the setting “measured here: growth at 30 °C”, the relative growth is 88.3%.

For `CCOC(=O)C1=C(C)Nc2[nH]c(=O)[nH]c(=O)c2C1c1ccccc1` (centres undefined), the relative growth was 94.1% (inactive). For the same compound, the relative growth (measured here: growth at 30 °C) stood at 92.8%.

Turning to `COC(=O)/C(C#N)=C(\NCc1ccc(Cl)cc1Cl)SC`, the relative growth is 99.2% (inactive). Moreover, for the setting “measured here: growth at 30 °C”, the relative growth came to 99.3%.

For `O=C1COc2ccc(C3=Nn4c(nnc4-c4ccncc4)SC3)cc2N1`, the relative growth is 97.9% (inactive). In addition, the relative growth (measured here: growth at 30 °C) is 85.9%.

For `CCCCN(CC)S(=O)(=O)c1ccc(C(=O)Nc2nnc(-c3ccc(Cl)s3)o2)cc1`, the relative growth is 0.22% (active). For the same compound, the relative growth (measured here: growth at 30 °C) was 0.29%.

Take `O=C(c1ccco1)N1CCN(C(=O)c2cc3c(s2)CCCC3)CC1`: the relative growth was 96.3% (inactive). The relative growth (measured here: growth at 30 °C) is 87.5%.

Consider `CC1CCCCN1S(=O)(=O)CCNC(=O)c1ccccc1` (centres undefined), for which the relative growth is 85.7% (inactive). The relative growth (measured here: growth at 30 °C) was 88.4%.

Take `CCCCc1c(COC)nc(-c2ccc(Cl)cc2)[nH]c1=O`: the relative growth was 122% (inactive). The relative growth (measured here: growth at 30 °C) turned out to be 53%.

For `Sc1ccc2ccccc2c1`, the relative growth was 82.2% (inactive). Besides, the relative growth (measured here: growth at 30 °C) turned out to be 91%.

For `Oc1c(Cl)cc(Cl)cc1C1Nc2cc(C(F)(F)F)ccc2-n2cccc21` (centres undefined), the relative growth was 5.2% (active). Further, the relative growth (measured here: growth at 30 °C) stood at 6.75%.

`O=C(OCCN1CCCCC1)c1cccc(COc2ccc3ccccc3c2)c1`: the relative growth was 102% (inactive). Moreover, the relative growth (measured here: growth at 30 °C) was 83%.

On to `O=C(Oc1ccc(Cl)cc1)c1csc(C2COc3ccccc3O2)n1` (centres undefined), for which the relative growth is 92.8% (inactive). Also, for the setting “measured here: growth at 30 °C”, the relative growth was 92.7%.

Regarding `COCCn1c(SC)nc2c(c1=O)SCC2`, the relative growth is 96% (inactive). The relative growth (measured here: growth at 30 °C) was determined as 94.8%.

Consider `Cc1ccccc1OCc1nc(C#N)c(NC(C)c2ccccc2)o1` (centres undefined), for which the relative growth was 82.4% (inactive). Moreover, the relative growth (measured here: growth at 30 °C) is 79.9%.

As to `O=C(Cn1cc(C(F)(F)F)cc(Cl)c1=O)Nc1ncccn1`, the relative growth was 94.1% (inactive). The relative growth (measured here: growth at 30 °C) is 94.7%.

Turning to `COc1cc(/C=C/C(=O)OCC(N)=O)ccc1OCC#N`, the relative growth was 46.3% (active). For the same compound, the relative growth (measured here: growth at 30 °C) is 78.8%.

Take `COc1ccc(N=C2SCCCN2C(=O)C2CCCC2)cc1OC`: the relative growth was 94.4% (inactive). For the same compound, the relative growth (measured here: growth at 30 °C) was 86%.

For `COCCNC(=O)c1cc(-c2cccc(Cl)c2)on1`, the relative growth was 92.5% (inactive). In addition, the relative growth (measured here: growth at 30 °C) was 110%.

For the compound `Cc1cc2oc(=O)cc(Cn3nnc(-c4ccc(F)cc4)n3)c2cc1C`, the relative growth is 84.4% (inactive). In addition, the relative growth (measured here: growth at 30 °C) stood at 95.6%.

With `CC(=O)Oc1ccc2occ(C(=O)c3cc4ccccc4o3)c2c1`, the relative growth was 89.3% (inactive). In addition, the relative growth (measured here: growth at 30 °C) came to 86.2%.

`COc1ccccc1CN=C(C)c1ccccc1O`: the relative growth was 101% (inactive). Moreover, under “measured here: growth at 30 °C”, the relative growth is 99.1%.

For `C/C=C/c1ccc(OCC(=O)OC(C)C(N)=O)c(OC)c1` (centres undefined), the relative growth is 71.1% (inactive). In addition, under “measured here: growth at 30 °C”, the relative growth came to 88.7%.

As to `CCN(CC(=O)NCc1ccc(Cl)cc1)C(=O)c1c(C)noc1C`, the relative growth is 84.2% (inactive). In addition, the relative growth (measured here: growth at 30 °C) stood at 95.1%.

Regarding `CCOC(=O)c1c(NC(=O)C(F)(F)F)sc2c1CCCC2`, the relative growth is 101% (inactive). For the setting “measured here: growth at 30 °C”, the relative growth turned out to be 93.2%.

In the case of `Cc1ccc(-n2c(C)ccc2C)cc1`, the relative growth was 97.4% (inactive). In addition, the relative growth (measured here: growth at 30 °C) came to 101%.

Consider `CC(=O)Nc1nc(C)c(Cc2ccccc2)c(=O)[nH]1`, for which the relative growth was 106% (inactive). The relative growth (measured here: growth at 30 °C) is 86.1%.

Consider `Oc1c(Cl)cc(Cl)c(Cl)c1Cc1c(O)c(Cl)cc(Cl)c1Cl`, for which the relative growth is -0.02% (active). Also, under “measured here: growth at 30 °C”, the relative growth is -0.87%.

Consider `CC(C)(C)c1cc(Cl)c(O)c(NC(=O)c2cncc(Br)c2)c1`, for which the relative growth is 112% (inactive). Under “measured here: growth at 30 °C”, the relative growth was 87.7%.

Consider `CCN(Cc1ccccc1)C(=O)c1cc2sccc2n1Cc1ccccc1`, for which the relative growth is 108% (inactive). The relative growth (measured here: growth at 30 °C) came to 88.4%.

For the compound `c1ccc2c(c1)CC(Nc1ccc3cn[nH]c3c1)C2`, the relative growth is 1.74% (active). The relative growth (measured here: growth at 30 °C) was found to be 1.83%.

As to `CC(Oc1ccccc1)C(=O)N[C@@H]1C(=O)N2[C@@H]1SC(C)(C)[C@@H]2C(=O)O` (some centres undefined), the relative growth was -1.13% (active). Also, the relative growth (measured here: growth at 30 °C) is -0.8%.

Take `Cc1ccc(Nc2nc3ccccc3nc2-n2nc(C)cc2C)c(Cl)c1`: the relative growth is 102% (inactive). Moreover, the relative growth (measured here: growth at 30 °C) was determined as 86.6%.
